Laboratory results taken from PubChem BioAssay AID1159580 (chemical genetic matrix, 2015).
About 2,000 (36%) of roughly 5,500 compounds were called active. Roughly 18% stayed inconclusive and do not appear here. Cut-off read from the data, not from the text of the source: active = normalized growth mostly below about 0.91 (no sharp cut-off); inconclusive = no clear call, values can overlap the other calls; inactive = mostly above about 0.92. This is one part of the list.

Experiment: chemical genetic growth profiling, strain panel (AID 1159580);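 note: tested at 20 µM; growth read once vehicle control cultures reached saturation at 30 °C; 1 = growth at the plate median or of vehicle wells; lower values mean less growth of the strain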
Conditions: S. cerevisiae deletion strains, growth OD
[1] = locus YAL013W, strain DEP1, active compounds read low
[2] = locus YAL040C, strain CLN3, active compounds read low
[3] = locus YCL061C, strain MRC1 (second series), active compounds read low
[4] = locus YDR363W, strain ESC2, active compounds read low
[5] = locus YER002W, strain NOP16, active compounds read low
[6] = locus YMR263W, strain SAP30, active compounds read low
[7] = locus YNL153C, strain GIM3, active compounds read low
[8] = locus YNL175C, strain NOP13, active compounds read low
[9] = locus YNL197C, strain WHI3, active compounds read low
[10] = locus YNL224C, strain SQS1, active compounds read low
[11] = locus YOR083W, strain WHI5 (second series), active compounds read low
[12] = locus YPL241C, strain CIN2, active compounds read low
[13] = locus YDR150W, strain NUM1, active compounds read low
[14] = locus YPL055C, strain LGE1, active compounds read low
[15] = locus YAR019C, strain CDC15, active compounds read low
[16] = locus YBL105C, strain PKC1, active compounds read low
[17] = locus YBR135W, strain CKS1, active compounds read low
[18] = locus YBR136W, strain MEC1, active compounds read low
[19] = locus YBR160W, strain CDC28, active compounds read low
[20] = locus YDL017W, strain CDC7, active compounds read low
[21] = locus YDL028C, strain MPS1, active compounds read low
[22] = locus YDL101C, strain DUN1, active compounds read low
[23] = locus YDL108W, strain KIN28, active compounds read low
[24] = locus YDL132W, strain cdc53, active compounds read low
[25] = locus YDL214C, strain PRR2, active compounds read low
[26] = locus YDR052C, strain DBF4, active compounds read low
[27] = locus YDR054C, strain cdc34, active compounds read low
[28] = locus YDR226W, strain ADK1, active compounds read low
[29] = locus YDR477W, strain SNF1, active compounds read low
[30] = locus YER123W, strain YCK3, active compounds read low
[31] = locus YER133W, strain GLC7, active compounds read low
[32] = locus YFL009W, strain cdc4, active compounds read low
[33] = locus YFL029C, strain CAK1, active compounds read low
[34] = locus YFR003C, strain YPI1, active compounds read low
[35] = locus YFR019W, strain FAB1, active compounds read low
[36] = locus YFR028C, strain CDC14, active compounds read low
[37] = locus YGR040W, strain KSS1, active compounds read low
[38] = locus YGR052W, strain FMP48, active compounds read low
[39] = locus YGR092W, strain DBF2, active compounds read low
[40] = locus YHR030C, strain SLT2, active compounds read low
[41] = locus YHR079C, strain IRE1, active compounds read low
[42] = locus YHR082C, strain KSP1, active compounds read low
[43] = locus YHR205W, strain SCH9, active compounds read low
[44] = locus YIL147C, strain SLN1, active compounds read low
[45] = locus YJL095W, strain BCK1, active compounds read low
[46] = locus YJL128C, strain PBS2, active compounds read low
[47] = locus YJL157C, strain FAR1, active compounds read low
[48] = locus YJR016C, strain ILV3, active compounds read low
[49] = locus YJR066W, strain TOR1 (second series), active compounds read low
[50] = locus YJR066W, strain TOR1, active compounds read low
[51] = locus YKL048C, strain ELM1, active compounds read low
[52] = locus YKL067W, strain YNK1, active compounds read low
[53] = locus YKL101W, strain HSL1, active compounds read low
[54] = locus YKL193C, strain SDS22, active compounds read low
[55] = locus YKL203C, strain TOR2, active compounds read low
[56] = locus YLR113W, strain HOG1, active compounds read low
[57] = locus YLR133W, strain CKI1, active compounds read low
[58] = locus YLR403W, strain SFP1, active compounds read low
[59] = locus YML070W, strain DAK1, active compounds read low
[60] = locus YMR001C, strain CDC5, active compounds read low
[61] = locus YMR205C, strain PFK2 (second series), active compounds read low
[62] = locus YMR277W, strain FCP1, active compounds read low
[63] = locus YNL006W, strain LST8, active compounds read low
[64] = locus YNL020C, strain ARK1, active compounds read low
[65] = locus YNL161W, strain CBK1, active compounds read low
[66] = locus YNL183C, strain NPR1, active compounds read low
[67] = locus YNL207W, strain RIO2, active compounds read low
[68] = locus YNL222W, strain SSU72, active compounds read low
[69] = locus YNL307C, strain MCK1 (second series), active compounds read low
[70] = locus YOL078W, strain AVO1, active compounds read low
[71] = locus YOL136C, strain PFK27, active compounds read low
[72] = locus YOR061W, strain CKA2, active compounds read low
[73] = locus YOR119C, strain RIO1, active compounds read low
[74] = locus YOR231W, strain MKK1, active compounds read low
[75] = locus YOR329C, strain SCD5, active compounds read low
[76] = locus YPL031C, strain PHO85, active compounds read low
[77] = locus YPL153C, strain RAD53, active compounds read low
[78] = locus YPL204W, strain HRR25, active compounds read low
[79] = locus YPL209C, strain IPL1, active compounds read low
[80] = locus YPL256C, strain CLN2, active compounds read low
[81] = locus YPR025C, strain CCL1, active compounds read low
[82] = locus YPR106W, strain ISR1, active compounds read low
[83] = locus YPR111W, strain DBF20, active compounds read low
[84] = strain NNK1, active compounds read low
[85] = strain TSCII, active compounds read low
[86] = locus YGR078C, strain PAC10, active compounds read low
[87] = locus YJR075W, strain HOC1, active compounds read low
[88] = locus YMR307W, strain GAS1, active compounds read low

Measured: normalized growth

CN=C(N)NCCC[C@H](N)C(=O)O
inactive: [1] 1.02 | [2] 0.993 | [3] 1.03 | [4] 1.04 | [5] 0.992 | [6] 0.99 | [7] 1.02 | [8] 1.01 | [9] 1.01 | [10] 1.01 | [11] 1.01 | [12] 1

COc1cccc2c1[C@@H]1CN(CCCCn3c(=O)[nH]c4c(sc5ncc(-c6ccccc6)nc54)c3=O)C[C@@H]1CO2
active: [14] 0.781
inactive: [1] 0.921 | [2] 0.969 | [3] 0.962 | [13] 1.01 | [4] 0.963 | [5] 1.01 | locus YNL128W, strain TEP1, active compounds read low 1.02 | [7] 0.929 | [8] 1.03 | [9] 1 | [10] 1 | [11] 0.93 | [12] 0.984

Cc1nc(C(F)(F)F)ccc1C(=O)Sc1nnc(-c2ccc(C(F)(F)F)nc2C)o1
inactive: [15] 0.946 | [16] 0.95 | [17] 0.954 | [18] 0.955 | [19] 0.952 | [20] 0.951 | [21] 0.955 | [22] 0.961 | [23] 0.952 | [24] 0.956 | [25] 0.901 | [26] 0.949 | [27] 0.939 | [28] 0.946 | [29] 0.943 | [30] 0.858 | [31] 0.936 | [32] 0.946 | [33] 0.947 | [34] 0.952 | [35] 0.976 | [36] 0.959 | [37] 0.956 | [38] 0.929 | [39] 0.864 | [41] 0.737 | [42] 0.962 | [43] 0.732 | [44] 0.952 | [45] 0.861 | [46] 0.902 | [47] 0.945 | [48] 0.952 | [49] 0.716 | [50] 0.935 | [51] 0.937 | [52] 0.893 | [53] 0.886 | [54] 0.949 | [55] 0.989 | [57] 0.924 | [58] 0.945 | [59] 0.89 | [60] 0.953 | [61] 0.918 | [62] 0.951 | [63] 0.959 | [64] 0.889 | [65] 0.936 | [66] 0.905 | [67] 0.942 | [68] 0.954 | [69] 0.868 | [70] 0.949 | [71] 0.876 | [72] 0.887 | [73] 1.02 | [74] 0.802 | [75] 0.953 | [76] 0.94 | [77] 0.963 | [78] 0.934 | [79] 0.95 | [81] 0.949 | [82] 0.951 | [83] 0.919 | [84] 0.928 | [85] 0.943
active: [40] 0.617 | [56] 0.515 | [80] 0.605

Cc1nc(C(F)(F)F)ccc1-c1nnc(SC(=O)c2ccc(Cl)cc2)o1
active: [15] 0.875 | [16] 0.883 | [17] 0.884 | [18] 0.888 | [19] 0.878 | [20] 0.882 | [21] 0.884 | [22] 0.866 | [23] 0.882 | [24] 0.877 | [25] 0.648 | [26] 0.886 | [27] 0.857 | [28] 0.867 | [30] 0.49 | [32] 0.868 | [33] 0.872 | [34] 0.879 | [36] 0.881 | [40] 0.358 | [41] 0.442 | [42] 0.617 | [43] 0.348 | [44] 0.885 | [46] 0.747 | [48] 0.87 | [49] 0.393 | [51] 0.785 | [52] 0.641 | [53] 0.639 | [54] 0.874 | [56] 0.229 | [57] 0.684 | [59] 0.604 | [60] 0.875 | [61] 0.682 | [62] 0.876 | [63] 0.888 | [64] 0.655 | [65] 0.865 | [66] 0.566 | [67] 0.874 | [68] 0.877 | [69] 0.589 | [70] 0.874 | [71] 0.604 | [72] 0.644 | [74] 0.454 | [75] 0.877 | [79] 0.877 | [80] 0.334 | [81] 0.877 | [82] 0.833 | [83] 0.803 | [84] 0.786 | [85] 0.865
inactive: [29] 0.82 | [31] 0.792 | [35] 0.81 | [37] 0.831 | [38] 0.638 | [39] 0.568 | [45] 0.532 | [47] 0.764 | [50] 0.631 | [55] 0.862 | [58] 0.818 | [73] 0.909 | [76] 0.81 | [77] 0.837 | [78] 0.782

CCOC(=O)CC1=Nn2c(nnc2-c2cc(Cl)cc(Cl)c2)SC1
active: locus YBR229C, strain ROT2, active compounds read low 0.905 | [40] 0.538 | locus YJL187C, strain SWE1, active compounds read low 0.913 | [87] 0.811 | locus YML094W, strain GIM5, active compounds read low 0.823 | locus YNL298W, strain CLA4 (second series), active compounds read low 0.823
inactive: [1] 0.97 | [22] 0.914 | locus YDL134C, strain PPH21, active compounds read low 0.996 | [13] 0.857 | locus YEL061C, strain CIN8, active compounds read low 0.934 | [86] 0.97 | locus YGR229C, strain SMI1, active compounds read low 0.979 | locus YHR087W, strain rtc3, active compounds read low 0.927 | locus YJR043C, strain POL32, active compounds read low 0.989 | locus YLR039C, strain RIC1, active compounds read low 0.91 | locus YLR058C, strain SHM2 (second series), active compounds read low 0.971 | locus YLR085C, strain ARP6, active compounds read low 0.808 | locus YLR262C, strain YPT6, active compounds read low 0.982 | locus YMR219W, strain ESC1, active compounds read low 0.955 | [6] 0.965 | [88] 0.806 | [7] 0.95 | locus YNL322C, strain KRE1, active compounds read low 0.977 | locus YNR030W, strain Alg12, active compounds read low 0.914 | [14] 0.864 | [12] 1.01 | locus YPR135W, strain CTF4, active compounds read low 0.714

C=CCN1CC[C@]23CCCCC2[C@H]1Cc1ccc(O)cc13 (some centres undefined)
inactive: [1] 1.02 | [2] 1.01 | [3] 1.01 | [4] 1.02 | [5] 1 | [86] 0.995 | [87] 0.999 | [88] 1.01 | [7] 1.02 | [8] 1.01 | [9] 0.997 | [10] 0.988 | [11] 1.01
